Assays:
Conditions in all cases: concentration: 1 μM, replicates: in singlicate; n = 1
[1] = tested on: TSSK3
[2] = tested on: TTK
[3] = tested on: TXK
[4] = tested on: TYK2(JH1domain-catalytic)
[5] = tested on: TYK2(JH2domain-pseudokinase)
[6] = tested on: TYRO3
[7] = tested on: ULK1
[8] = tested on: ULK2
[9] = tested on: ULK3
[10] = tested on: T1, VEGFR2
T1 construct: gene KDR

[11] = tested on: T2, VPS34
T2 construct: gene PIK3C3

[12] = tested on: VRK2
[13] = tested on: WEE1
[14] = tested on: WEE2
[15] = tested on: WNK1
[16] = tested on: WNK2
[17] = tested on: WNK3
[18] = tested on: WNK4
[19] = tested on: T3, YANK1
T3 construct: gene STK32A

[20] = tested on: T4, YANK2
T4 construct: gene STK32B
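Further: KINOMEscan kinase panel screen.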

| SMILES | %Inh [1] | %Inh [2] | %Inh [3] | %Inh [4] | %Inh [5] | %Inh [6] | %Inh [7] | %Inh [8] | %Inh [9] | %Inh [10] | %Inh [11] | %Inh [12] | %Inh [13] | %Inh [14] | %Inh [15] | %Inh [16] | %Inh [17] | %Inh [18] | %Inh [19] | %Inh [20] |
| --- | --- | --- | --- | --- | --- | --- | --- | --- | --- | --- | --- | --- | --- | --- | --- | --- | --- | --- | --- | --- |
| O=c1cc(N2CCOCC2)nc2n(Cc3cccc4ccccc34)ccn12 [GSK2333389] | 0% | 10% | 0% | 24% | 10% | 0% | 14% | 7% | 7% | 0% | 98% | 0% | 13% | 12% | 2% | 0% | 0% | 0% | 1% | 0% |
| Cc1cccc(Cn2ccn3c(=O)cc(N4CCOCC4)nc23)c1 [GSK2297542] | 17% | 62% | 0% | 0% | 26% | 8% | 2% | 0% | 10% | 0% | 94.6% | 0% | 22% | 22% | 9% | 6% | 12% | 8% | 20% | 0% |
| O=C1Cc2cc(Nc3nc(NCc4cccc(S(=O)(=O)C(F)(F)F)c4)ncc3C(F)(F)F)ccc2N1 | 9% | 0% | 4% | 25% | 0% | 3% | 3% | 26% | 12% | 0% | 0% | 23% | 0% | 0% | 0% | 6% | 0% | 0% | 0% | 0% |
| COc1cc2ncn(-c3cc(OCc4sccc4Cl)c(C(N)=O)s3)c2cc1OC [GSK448459] | 10% | 5% | 0% | 22% | 19% | 0% | 17% | 0% | 19% | 0% | 60% | 5% | 4% | 5% | 19% | 45% | 60% | 31% | 11% | 0% |
| CN(C1=C(c2ccccc2)C(=O)NC1=O)c1ccccc1 [SB-334860] | 15% | 0% | 83% | 0% | 0% | 0% | 5% | 8% | 6% | 12% | 0% | 8% | 13% | 0% | 8% | 28% | 17% | 1% | 0% | 15% |
| NS(=O)(=O)c1cccc(-c2ccc3nccc(-c4cccc(S(N)(=O)=O)c4)c3c2)c1 [GW867253] | 0% | 0% | 5% | 0% | 39% | 0% | 12% | 81% | 18% | 4% | 78% | 12% | 0% | 0% | 7% | 0% | 0% | 0% | 0% | 0% |
| CNc1ncnc2[nH]ncc12 [SKF-18355] | 0% | 0% | 0% | 15% | 27% | 0% | 11% | 42% | 14% | 1% | 30% | 10% | 5% | 0% | 0% | 0% | 12% | 0% | 0% | 9% |
| c1ccc(-c2n[nH]cc2-c2ccnc3ccccc23)nc1 [GW271431] | 22% | 4% | 4% | 17% | 10% | 0% | 0% | 0% | 1% | 12% | 20% | 0% | 9% | 2% | 7% | 11% | 15% | 0% | 19% | 4% |
| CN1c2ccc(CNc3ccc(F)cc3)cc2-c2c(cnn2C)S1(=O)=O | 0% | 0% | 0% | 0% | 0% | 0% | 0% | 0% | 0% | 0% | 0% | 0% | 2% | 0% | 0% | 0% | 1% | 0% | 0% | 0% |
| N#Cc1ccc(-c2cc(-c3c[nH]nc3-c3ccccn3)ccn2)cc1 [GW693028] | 8% | 3% | 6% | 1% | 28% | 24% | 6% | 0% | 6% | 0% | 0% | 13% | 2% | 0% | 7% | 15% | 30% | 30% | 15% | 7% |
| O=C1NC(=O)C(N2CCc3ccccc32)=C1c1cccc(Cl)c1 [SB-408010] | 0% | 39% | 0% | 4% | 0% | 0% | 0% | 0% | 14% | 6% | 0% | 0% | 0% | 4% | 0% | 14% | 0% | 89% | 0% | 19% |
| CC(C)Oc1ccc2c(-c3ccnc(Nc4ccc(N5CCN(C)CC5)cc4)n3)cnn2n1 [GW696155] | 96% | 89% | 13% | 98% | 99.4% | 0% | 99.9% | 99.8% | 100% | 60% | 96% | 8% | 30% | 0% | 12% | 42% | 52% | 31% | 0% | 0% |
| O=C(Nc1cccc(-c2nn3ncccc3c2-c2ccnc(Nc3cccc(C(F)(F)F)c3)n2)c1)c1c(F)cccc1F [GSK299495] | 18% | 6% | 76% | 22% | 39% | 87% | 0% | 0% | 7% | 29% | 0% | 20% | 2% | 24% | 15% | 0% | 44% | 27% | 0% | 15% |
| COC(=O)Nc1nc2cc(Oc3ccc(NC(=O)Nc4cc(F)ccc4F)cc3)ccc2[nH]1.Cl [GW701424] | 8% | 0% | 88% | 30% | 46% | 0% | 0% | 0% | 7% | 68% | 0% | 30% | 1% | 9% | 12% | 0% | 48% | 58% | 0% | 0% |
| CN(C(=O)c1ccc(-c2cc(-c3c[nH]nc3-c3ccccn3)ccn2)cc1)C1CCOCC1 [GW810083] | 33% | 0% | 0% | 12% | 25% | 0% | 5% | 14% | 12% | 0% | 24% | 100% | 0% | 22% | 0% | 0% | 0% | 0% | 0% | 0% |
| CC(C)(C)n1cnc2c(N)ncnc21 [SKF-97359] | 45% | 0% | 0% | 21% | 1% | 0% | 0% | 0% | 0% | 0% | 15% | 100% | 0% | 12% | 0% | 25% | 40% | 0% | 0% | 0% |
| CSc1ccc(-c2cc3ncnc(SCC(=O)O)c3s2)cc1 | 0% | 0% | 0% | 0% | 0% | 0% | 0% | 8% | 0% | 0% | 31% | 0% | 0% | 15% | 0% | 0% | 0% | 0% | 0% | 0% |
| Cc1ccc(NC(=O)c2ccnc(N3CCN(C)CC3)c2)cc1-c1ccc(C(=O)NCC2CC2)cc1 [GW775604] | 0% | 0% | 0% | 100% | 0% | 0% | 0% | 100% | 0% | 0% | 0% | 17% | 0% | 0% | 0% | 0% | 0% | 0% | 0% | 1% |
| NCC(NC(=O)c1cc(-c2cn[nH]c2)c(-c2ccnc3[nH]ccc23)s1)c1ccccc1.O=C(O)C(F)(F)F.O=C(O)C(F)(F)F (centres unmarked) [GSK1325775] | 23% | 14% | 10% | 49% | 31% | 0% | 18% | 7% | 14% | 18% | 59% | 0% | 0% | 0% | 6% | 9% | 21% | 24% | 15% | 0% |

— article PMC5540273 (PLoS ONE, 2017)
